A selection: hits, their analogues and other compounds. The true share with any hit is near 3.2%.
PrPC surface inh: inhibitors of human cell surface prion protein PrPC. P04156. TR-FRET read-out. inhibition, % at 13.8 µM. 370,000 tested, 0.43% active; in the data active means inhibition above about 24%
Mtb FBA inh: inhibits M. tuberculosis FBA enzyme | P9WQA3 | purified M. tuberculosis FBA, fluorescence read-out | inhibition, % at 1 µM | 360,000 tested, 2.3% active | AID 588726; in the data active means inhibition above about 27%
Yp Topo-I inh: blocks Yersinia pestis topoisomerase I activity | activity, % at 10 µM | 360,000 tested, 0.064% active | Y. pestis Topo-I cleavage product accumulation, plate reader | AID 504884; in the data active means activity above about 50%, passing the limit was not always enough
GDH-TPI inh: counter-screen for M. tuberculosis FBA inhibitors: GDH-TPI coupled enzymes; GDH-TPI coupled enzyme counterscreen, NADH absorbance; inhibition, % at 4.8 µM; 360,000 tested, 1.2% active; AID 588335; in the data active means inhibition above about 30%
TcdB GH inh: TcdB glycohydrolase inhibition. P18177. TcdB glycohydrolase enzymatic assay, plate reader. inhibition, % at 9.99 µM. 350,000 tested, 0.24% active; in the data active means inhibition above about 10%
Numbers stand for hits; - = inactive; . = not tested or not shown; + = active, no number; ! = repeats disagree.

SMILES	PrPC surface inh	Mtb FBA inh	Yp Topo-I inh	GDH-TPI inh	TcdB GH inh
CC1Cc2cc(/C=C3/SC(=S)NC3=O)ccc2O1 (stereo unspecified)	-	-	-	37	-
Cc1ccc(N/C=C(/C#N)c2ccsc2)cc1	-	-	-	-	.
CC(C)C(=O)Nc1ccc2c(c1)C(=O)N(C)[C@@H]1CC[C@H](CC(=O)Nc3ccccc3)O[C@@H]1CO2	.	.	.	.	-
C/C=C/c1cnc2c(c1)C(=O)N([C@@H](C)CO)C[C@@H](C)[C@H](CN(C)C(=O)Nc1ccc(C(F)(F)F)cc1)O2	.	.	.	.	-
COCC(=O)N1[C@@H]2CN(C(=O)c3cccc(OC)c3)c3ccccc3[C@@H]2[C@@H]1CO	.	.	.	.	-
CO[C@@H]1CN(C)C(=O)c2cc(NC(C)=O)ccc2OC[C@H](C)N(C(=O)C2CCC2)C[C@H]1C	.	.	.	.	-
COc1cccc2cc(-c3ccnc(N)n3)oc12	-	-	-	-	-
CN1C(=O)c2ccccc2NC(=O)[C@]12O[C@@H]2c1cccc(O)c1	-	-	-	-	-
Cc1noc(C)c1NC(=O)NCC[C@@H]1CC[C@@H](NC(=O)Nc2cccc(Cl)c2)[C@@H](CO)O1	.	.	.	.	-
CCOC(=O)N1CCN(C(=S)NC(=O)c2ccc(F)c(F)c2)CC1	-	-	-	-	11.5
CO[C@H]1CN(C)C(=O)c2ccc(NC(=O)Nc3ccccc3)cc2OC[C@@H](C)N(C(=O)Nc2c(C)noc2C)C[C@@H]1C	.	.	.	.	-
O=C(N/N=C/c1ccc([N+](=O)[O-])cc1)c1cccnc1	-	-	-	-	-
CCOc1ccc(C(=O)NC(C(=O)NCc2ccccc2OC)C(C)C)cc1 (stereo unspecified)	-	-	-	-	-
CN(C)CC#Cc1ccc([C@H]2[C@@H](CO)N3C(=O)CN(C(=O)c4ccccc4)C[C@H]23)cc1	.	.	.	.	-
COc1ccc(NC(=O)Nc2ccc3c(c2)C(=O)N([C@H](C)CO)C[C@@H](C)[C@@H](CN(C)Cc2ccc(Cl)c(Cl)c2)OCCCC[C@H](C)O3)cc1	.	.	.	.	-
C[C@@H]1CN([C@H](C)CO)S(=O)(=O)c2ccc(C3=CCCC3)cc2O[C@@H]1CN(C)C(=O)c1ccccn1	.	.	.	.	-
COc1ccccc1C(=O)N/N=C/C(C)=C/c1ccccc1	-	-	-	32.2	-
O=C(C[C@H]1C[C@H](C(=O)N2CCOCC2)[C@@]2(CCC3CCCC3)c3[nH]c4cc(-c5ccco5)ccc4c3CCN2C1=O)NCCN1CCOCC1	-	40.5	-	-	-
Cc1ccc(S(=O)(=O)Oc2ccccc2/C=C2\SC(=O)NC2=O)cc1	-	-	-	-	11
Cc1cc2oc3cc(NCCC4CCCN4C)ccc3c(=O)c2cc1C (stereo unspecified)	-	+	-	-	-
COCC#Cc1ccc(CC[C@H]2O[C@H]3CC[C@H](CO)O[C@H]3C[C@@H]2n2cc(C3CC3)nn2)cc1	.	.	.	.	-
COc1ccc(NC(=O)C2CC(=O)N/C(=N/N=C/c3ccco3)S2)cc1 (stereo unspecified)	-	-	-	45	-
O=c1[nH]c2ccccc2c(O)c1-c1ccccc1	-	-	-	-	-
O=C(N/N=C/c1ccc([N+](=O)[O-])o1)c1ccccc1NS(=O)(=O)c1cccs1	-	-	-	32.5	-
C[C@H]1CN([C@@H](C)CO)C(=O)c2cccc(NC(=O)c3nc4ccccc4s3)c2O[C@@H]1CN(C)C(=O)Nc1ccc2c(c1)OCO2	.	.	.	.	-
SMILES	PrPC surface inh	Mtb FBA inh	Yp Topo-I inh	GDH-TPI inh	TcdB GH inh
O=C(c1coc(=O)c(Br)c1)N1CCC(C(O)(c2ccccc2)c2ccccc2)CC1	-	70	-	32	-
COc1ccc(/C=C/C(=O)Nc2cccc(S(=O)(=O)NC3=NCCCCC3)c2)c(OC)c1	-	-	-	36.0	-
Cc1ccc(S(=O)(=O)N[C@H]2CC[C@@H](CC(=O)NCc3ccncn3)O[C@H]2CO)cc1	.	.	.	.	-
O=C(Oc1ccc2c(=O)c(Oc3ccc4ccccc4c3)coc2c1)c1cncc(Br)c1	-	30	-	-	-
Cc1cc(Nc2nc3ccccc3[nH]c2=O)n(-c2ccccc2)n1	-	-	-	42.5	.
O=C1NC(=S)S/C1=C\c1cccc([N+](=O)[O-])c1	-	-	-	33	-
CCCNC(=O)C[C@@H]1CC[C@H]2[C@@H](COC[C@H](O)CN2Cc2ccncc2)O1	.	.	.	.	-
CCOc1ccc(/C=N/NC(=O)c2ccc(Cn3cc([N+](=O)[O-])cn3)o2)cc1	-	-	-	42	.
O=C(NN=Cc1ccc2c(c1)OCO2)c1ccncc1	-	-	-	33.3	-
C[C@@H]1CN([C@@H](C)CO)C(=O)Cc2cc(NS(=O)(=O)c3cccs3)ccc2O[C@H]1CN(C)Cc1ccc(Oc2ccccc2)cc1	.	.	.	.	-
O=C1CC(C(=O)Nc2ccc(Br)cc2)S/C(=N\N=C\c2ccco2)N1 (stereo unspecified)	-	-	-	52	-
C[C@H](O)C#Cc1cnc2c(c1)C(=O)N([C@H](C)CO)C[C@H](C)[C@H](CN(C)Cc1ccccn1)O2	.	.	.	.	-
CCOc1ccc(Oc2ccc(S(=O)(=O)N3CCOCC3)cc2NC(=O)C2=COCCO2)cc1	-	-	62.0	-	-
Cn1c(N)c(N=O)c(=O)n(C)c1=S	-	-	-	43.0	-
O=C(C[C@@H]1CC[C@H]2NC[C@@H](O)COC[C@@H]2O1)NCCc1ccccc1	.	.	.	.	-
COc1cc(C(=O)NNC(=S)NC(=O)/C=C/c2ccccc2)cc(OC)c1OC	-	-	-	43.5	-
O=C(N=c1nc2ccccn2s1)c1ccccc1	-	-	-	32	.
COc1ccc(N2C(=O)CS/C2=N\C(=S)Nc2ccccc2)cc1	-	-	-	37	-
Cc1nnc(Nc2ccc(S(N)(=O)=O)cc2)c2ccccc12	-	-	-	34	-
CN1/C(=C/C(=O)c2cccs2)Sc2ccccc21	-	-	-	-	.
Cc1cc(=O)oc2cc(O)cc(O)c12	-	196.2	-	-	-
FC(F)(F)c1cc(-c2cccs2)nc2ncnn12	-	+	-	-	-
CCOc1ccc2nc(NC(=O)c3ccc(C)o3)sc2c1	-	-	-	49	-
Cc1cc(OCC(=O)OC(C)C)c2c3c(c(=O)oc2c1)CCCC3	-	-	-	-	.
CC(=O)N(C)C[C@H]1Oc2cc(-c3cccc(C#N)c3)ccc2S(=O)(=O)N([C@@H](C)CO)C[C@H]1C	.	.	.	.	-
SMILES	PrPC surface inh	Mtb FBA inh	Yp Topo-I inh	GDH-TPI inh	TcdB GH inh
NC(=O)N=Nc1c(O)[nH]c2ccc([N+](=O)[O-])cc12	-	-	-	31	-
CC(=O)C1C2c3ccccc3OC1(C)N=c1s/c(=C/c3cnn(C)c3)c(=O)n12 (stereo unspecified)	-	-	-	38	.
O=C(CNC(=O)OCc1ccccc1)Oc1ccc2ccc(=O)oc2c1	-	+	-	-	-
Cc1ccc(S(=O)(=O)N(C)C[C@@H]2Oc3c(NS(=O)(=O)c4cccs4)cccc3C(=O)N([C@@H](C)CO)C[C@@H]2C)cc1	.	.	.	.	-
O=C(/C=C\Nc1ccccn1)c1ccc(Cl)cc1	-	-	-	31.5	.
COCC(=O)Nc1ccc2c(c1)[C@@H]1C[C@@H](CC(=O)N[C@H](C)c3ccccc3)O[C@H](CO)[C@@H]1O2	.	.	.	.	-
COc1ccc(/C=C/C(=O)c2ccc([N+](=O)[O-])o2)cc1OC	-	.	.	.	-
CCOC(=O)CN(c1ccccc1)S(=O)(=O)c1ccc(F)cc1	-	-	-	-	-
CN(C)c1ccc(C(=O)c2ccc(N(C)C)c3ccccc23)cc1	-	-	-	34	.

Source: PubChem BioAssay
